The results in this text go back to publication PMC4336329 (PLoS ONE, 2015).

The campaign covered roughly 310,000 compounds. About 14,000 (4.5%) showed an effect of 50% or more. The effect is printed as a negative number. What follows is part of a selection rich in strong results, with near analogues and random picks from the rest.
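Further: peak tail current of the secondary pulse compared with the same well before compound.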

The experiment deals with human ether-à-go-go-related gene (hERG) potassium channel (human, UniProt Q12809). Nature of the experiment: primary screen, population patch clamp on CHO cells stably expressing hERG; higher = less effect of the substance.
human ether-à-go-go-related gene (hERG) potassium channel, sequence (Q12809 whole entry, looked up): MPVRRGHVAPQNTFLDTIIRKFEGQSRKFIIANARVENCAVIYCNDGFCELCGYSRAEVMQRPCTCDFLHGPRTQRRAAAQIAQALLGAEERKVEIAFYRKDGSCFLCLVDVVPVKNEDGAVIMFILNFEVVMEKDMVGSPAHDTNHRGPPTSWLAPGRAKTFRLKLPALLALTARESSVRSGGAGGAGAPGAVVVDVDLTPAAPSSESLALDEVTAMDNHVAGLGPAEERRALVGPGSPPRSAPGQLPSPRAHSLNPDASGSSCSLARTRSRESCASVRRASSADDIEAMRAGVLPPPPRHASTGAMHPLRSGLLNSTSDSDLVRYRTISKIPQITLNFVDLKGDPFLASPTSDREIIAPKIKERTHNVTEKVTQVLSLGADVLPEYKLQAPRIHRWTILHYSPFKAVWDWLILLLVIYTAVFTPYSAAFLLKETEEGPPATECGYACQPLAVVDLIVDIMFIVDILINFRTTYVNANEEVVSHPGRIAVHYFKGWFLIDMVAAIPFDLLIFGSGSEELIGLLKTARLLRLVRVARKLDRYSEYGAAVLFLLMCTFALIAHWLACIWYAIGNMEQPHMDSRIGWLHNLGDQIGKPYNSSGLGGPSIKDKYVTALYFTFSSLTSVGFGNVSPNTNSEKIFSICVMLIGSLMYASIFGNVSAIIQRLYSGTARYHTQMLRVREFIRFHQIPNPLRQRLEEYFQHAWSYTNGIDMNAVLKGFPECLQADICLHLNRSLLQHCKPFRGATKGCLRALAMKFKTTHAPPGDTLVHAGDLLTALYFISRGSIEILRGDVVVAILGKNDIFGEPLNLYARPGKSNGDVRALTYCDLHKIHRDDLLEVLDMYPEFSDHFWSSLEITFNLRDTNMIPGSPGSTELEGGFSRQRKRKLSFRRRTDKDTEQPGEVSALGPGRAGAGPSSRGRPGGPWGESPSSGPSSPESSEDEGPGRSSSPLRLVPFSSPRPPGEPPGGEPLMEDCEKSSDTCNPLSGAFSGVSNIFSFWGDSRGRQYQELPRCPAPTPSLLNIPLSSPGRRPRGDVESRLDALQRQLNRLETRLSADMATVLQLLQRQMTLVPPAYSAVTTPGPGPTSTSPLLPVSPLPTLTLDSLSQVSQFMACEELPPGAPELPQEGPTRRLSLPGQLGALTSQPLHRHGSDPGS
Take `CCOc1ccccc1CN1CCC(O)CC1`: the “hERG current change (%, negative = inhibition) at 10uM” value was determined as 12.1%.
Regarding `C=CCNC(=O)NC(=O)CSc1nc2cc([N+](=O)[O-])ccc2n1-c1cccc(C(F)(F)F)c1`, the “hERG current change (%, negative = inhibition) at 10uM” value is reported as 20.8%.
The figure for `CCOC(=O)N1CCC(NC(=O)c2cc(C(=O)Nc3ccc(OCC)cc3)ccc2CO)CC1` is 9.27%.
Turning to `Cc1c(C(=O)Nc2c(F)cccc2F)sc2ncn(CC(=O)N3CCCCC3)c(=O)c12`, the “hERG current change (%, negative = inhibition) at 10uM” value is given as 3.98%.
Then `CCCCN(C(=O)c1ccc2c(c1)OCO2)c1c(N)n(CCCC)c(=O)[nH]c1=O`, with 25.7%; and `Clc1ccc(C[n+]2cc(-c3ccccc3)n3c2CCC3)cc1.[Cl-]`, with -33.5%; and `CC(C)CCNC(=O)C1CC2Cn3c(nc4cc(Cl)c(Cl)cc43)C2N1C` (stereo not drawn), with -56%.
The figure for `COc1cccc(OC)c1C(=O)Nc1c(C(=O)N2CCN(c3ccccn3)CC2)oc2ccccc12` is -61.6%; for `O=C(NCC(=O)N(CCN1CCOCC1)C(C(=O)NC1CCCC1)c1cccnc1)c1cccs1` (stereo not drawn) it is 13.1%.
For `Cc1nonc1OCCN1CCN(c2ccccc2[N+](=O)[O-])CC1.Cl`, the “hERG current change (%, negative = inhibition) at 10uM” value was -37.2%.
With `COc1ccccc1CNC(=O)CN(c1ccc(C)cc1)S(=O)(=O)c1c(C)nn(C)c1C`, the “hERG current change (%, negative = inhibition) at 10uM” value is recorded as -24.1%.
In the case of `CCOc1cc(CNCCc2cccc(F)c2)ccc1OC.O=C(O)C(=O)O`, the “hERG current change (%, negative = inhibition) at 10uM” value is given as -43.8%.
For the molecule `COC(=O)C1=C(c2ccc(F)cc2OCc2ccccc2)C[C@@H]2CC[C@H]1N2C(=O)NC1CC1`, the “hERG current change (%, negative = inhibition) at 10uM” value is reported as -10.4%.
For the molecule `CC(=O)N1CCN(c2ccc(NC(=O)c3ccc([N+](=O)[O-])cc3)cc2)CC1`, the “hERG current change (%, negative = inhibition) at 10uM” value was determined as 1.37%.
The figure for `Cl.OC(COc1ccc(OCC(O)CN2CCCCCC2)cc1)CN1CCCCCC1` (stereo not drawn) is 9.75%.
For `CCN(Cc1ccccc1)C(=O)COC(=O)c1cc(=O)[nH]c2ccccc12`, the “hERG current change (%, negative = inhibition) at 10uM” value was found to be -4.27%.
Consider `CCOC(=O)/C(C#N)=C/c1ccc(N2CCCCC2)cc1`, for which the “hERG current change (%, negative = inhibition) at 10uM” value is -60.9%.
Then `O=C(Nc1cccnc1)C1(c2ccccc2)CCCC1`, with 4.11%; and `Clc1ccc(CNC2CCN(Cc3ccccc3)CC2)cc1`, with -72.7%; and `COc1ccc(-n2nc3c(c2NC(=O)c2ccc(S(=O)(=O)N4CCOCC4)cc2)CS(=O)(=O)C3)cc1`, with 14.6%.
On to `CC(C)c1ccc(-c2c(NCCc3ccccc3)c(=O)c2=O)cc1`, for which the “hERG current change (%, negative = inhibition) at 10uM” value is reported as 22.1%.
In the case of `CC1CCCCN1CCNC(=O)C1CCN(S(=O)(=O)c2cccc3nsnc23)CC1` (stereo not drawn), the “hERG current change (%, negative = inhibition) at 10uM” value is on record as 2.44%.
Consider `O=C(NCC1CCCO1)c1ccc(COc2ccc(Br)cc2)cc1` (stereo not drawn), for which the “hERG current change (%, negative = inhibition) at 10uM” value is given as -13.7%.
Then `CC(C)n1c(N2CCN(C(=O)Nc3ccc(Cl)cc3)CC2)nc2ccccc21`, with -36.3%; and `CCCCCCSc1cc(-c2nc3cnccn3c2NCc2ccccc2)ccc1OC.O=C(O)C(F)(F)F`, with 0.374%; and `O=C(c1ccco1)N1CCN(Cc2nc(-c3cccs3)no2)CC1`, with -38.1%.
Then `CN(c1ccccc1C(=O)N1CCCC1)S(C)(=O)=O`, with -9.73%; and `CN(C)C(CNC(=O)c1ccc(NS(=O)(=O)c2cccc([N+](=O)[O-])c2)cc1)c1ccco1` (stereo not drawn), with 12.4%.
Then `O=C(c1cccc(Cl)c1)N1CCN(Cc2ccccc2F)CC1`, with 10.1%; and `O=C(N/N=C(\c1ccccc1)c1ccccn1)c1cccc([N+](=O)[O-])c1`, with -65.6%.
As for `Cc1cc2c(n1-c1ccc(Br)cc1)CC(C)(C)CC2=O`, the “hERG current change (%, negative = inhibition) at 10uM” value amounted to -33.5%.
The figure for `Cc1nc2ccccc2c(-c2ccccc2)c1C(=O)c1ccccc1` is 0.392%; for `O=C(Nc1ccccc1)C1CC(=O)n2ncnc2N1` (stereo not drawn) it is 6.48%; for `COc1cc2nc(N(CCN(C)C)C(=O)c3ccc4ccccc4c3)sc2cc1OC.Cl` it is -40.8%.
The figure for `O=C(NCCc1ccc(C(F)(F)F)cc1)C1CCC(=O)N(CCc2cccc(F)c2)C1` (stereo not drawn) is -51.4%; for `CC(C)CC(=O)N(c1ccc(F)cc1)C1C=CS(=O)(=O)C1` (stereo not drawn) it is 14.4%.
Then `O=C(CN1CCN(S(=O)(=O)c2ccccc2)CC1)Nc1ccc([N+](=O)[O-])cc1`, with -73.4%.
Take `Cc1ccccc1NCc1ccc([N+](=O)[O-])s1`: the “hERG current change (%, negative = inhibition) at 10uM” value is given as -38.8%.
For the molecule `CCNS(=O)(=O)c1ccc(CCC(=O)N2CCN(c3ccc(OC)cc3)CC2)cc1`, the “hERG current change (%, negative = inhibition) at 10uM” value was -8.99%.
Then `Cc1cc(NC(=O)c2ccc(F)cc2)n(-c2ccccc2)n1`, with -80.2%; and `Cc1ccc(-c2ccc(/C=N/c3ncn[nH]3)o2)cc1Cl`, with 11.6%; and `CC(C)C[C@@H](CN=[N+]=[N-])N1CCN(CC(C)C)CCC1=O`, with -3.55%.
The figure for `CC(C)CCN1CCN(Cc2cccc(-n3cccn3)c2)CC1CCO` (stereo not drawn) is -57.6%.
The figure for `COC(=O)Nc1ccc(S(=O)(=O)N2CCCCC2)cc1` is -4.21%; for `Cc1cc(N2CCN(C(=O)c3ccco3)CC2)c2ccccc2n1` it is -71.8%.
